Results published in PubChem BioAssay (NCI).
Several values for one entry are separate records, joined by “and”; a condition that tells them apart may be missing. Equal values may be shown once. Compounds without any hit were thinned out: in the full panel of roughly 79,000, 15% have a hit. Some structures have more than one record in an assay (separate samples or runs), and their calls can disagree. Activity calls are given as the source filed them. Rule as the data show it: active = growth inhibition above about 70%; inactive = the rest.

Key:
[1] = NCI Yeast Anticancer Drug Screen. Data for the wt1 strain (AID 149);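 also: 0% = growth of vehicle-treated wt1 cultures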; conditions: S. cerevisiae wt1 strain (SPY 50644) growth inhibition, stronger effect = higher value
In short: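 Growth inhibition read against vehicle controls after compound exposure of the wt1 yeast strain.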

[2] = NCI Yeast Anticancer Drug Screen. Data for the rad50EPP+ strain (AID 151);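 also: 0% = growth of vehicle-treated control cultures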; conditions: S. cerevisiae rad50 mutant strain, stronger effect = higher value
In short: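 Genetically defined yeast (rad50EPP+, DNA damage repair alteration) is grown with compound, and inhibition of growth is expressed relative to vehicle-treated controls.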

[3] = NCI Yeast Anticancer Drug Screen. Data for the mgt1 strain (AID 153); conditions: S. cerevisiae mgt1 mutant growth inhibition, stronger effect = higher value
In short: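 In the mgt1 strain, test compounds were added and growth inhibition was determined relative to vehicle-treated controls.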

[4] = NCI Yeast Anticancer Drug Screen. Data for the rad50 strain (AID 155);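 also: 0% = growth of vehicle-only cultures of the same strain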; conditions: S. cerevisiae rad50 strain growth inhibition, stronger effect = higher value
In short: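 Readout: growth inhibition relative to vehicle-treated cultures. Compound exposure was carried out in a genetically defined yeast strain deficient in DNA damage repair.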

[5] = NCI Yeast Anticancer Drug Screen. Data for the mec2-1 strain (AID 157); conditions: S. cerevisiae mec2-1 strain, stronger effect = higher value
In short: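 Each compound was tested on mec2-1 yeast, a strain altered in DNA damage repair or cell cycle control. Growth inhibition is reported relative to vehicle.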

[6] = NCI Yeast Anticancer Drug Screen. Data for the rad14 strain (AID 159);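 also: 0% = growth of vehicle-treated control cultures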; conditions: S. cerevisiae rad14 strain growth inhibition, stronger effect = higher value
In short: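 Growth inhibition vs vehicle controls; genetically altered yeast strain (DNA damage repair defect) treated with test compounds.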

[7] = NCI Yeast Anticancer Drug Screen. Data for the sgs1 mgt1 strain (AID 161);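 also: 0% = growth of cultures given vehicle only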; conditions: S. cerevisiae sgs1 mgt1 strain, stronger effect = higher value
In short: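 Read-out: growth inhibition vs vehicle controls. Cells: mutant yeast strain deficient in DNA damage repair.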

[8] = NCI Yeast Anticancer Drug Screen. Data for the CLN2oe strain (AID 163);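 also: 0% = growth of vehicle-only control cultures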; conditions: S. cerevisiae CLN2oe strain, stronger effect = higher value
In short: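 First, the altered yeast strain was treated with each compound; second, its growth was measured; finally, inhibition was derived by comparison with vehicle controls.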

[9] = NCI Yeast Anticancer Drug Screen. Data for the cln2 rad14 strain (AID 165);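 also: 0% = growth equal to vehicle treated cultures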; conditions: S. cerevisiae cln2 rad14 strain, stronger effect = higher value
In short: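 Test compounds were added to cln2 rad14 yeast cultures; inhibition of growth was then determined by comparison with vehicle treatment.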

[10] = NCI Yeast Anticancer Drug Screen. Data for the bub3 strain (AID 167); conditions: S. cerevisiae bub3 mutant strain, stronger effect = higher value
In short: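 Readout: yeast growth inhibition, expressed relative to vehicle-only wells. The test organism is a mutant strain from a panel with lesions in DNA repair or checkpoint genes.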

[11] = NCI Yeast Anticancer Drug Screen. Data for the wt2 strain (AID 169);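 also: 0% = growth of vehicle-treated yeast cultures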; conditions: S. cerevisiae wt2 strain growth inhibition, stronger effect = higher value
In short: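 The panel's yeast strains carry defined changes in DNA repair or cell cycle genes. Each strain is grown with compound, and growth loss is scored relative to vehicle.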

[12] = NCI Yeast Anticancer Drug Screen. Data for the mlh1 strain (AID 171);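 also: 0% = growth of vehicle-treated control cultures of the same strain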; conditions: S. cerevisiae mlh1 strain growth inhibition, stronger effect = higher value
In short: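 Inhibition values reflect reduced yeast growth in the presence of compound, referenced to vehicle controls, using a strain chosen for its alteration in DNA repair or cell cycle control.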

[13] = NCI Yeast Anticancer Drug Screen. Data for the mlh1 rad18 strain (AID 175); conditions: S. cerevisiae mlh1 rad18 strain growth inhibition, stronger effect = higher value
In short: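 Inhibition values reflect reduced growth of mutant yeast versus vehicle-treated controls following compound exposure; the mutations affect DNA damage repair.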

[14] = NCI Yeast Anticancer Drug Screen. Data for the rad18 strain (AID 177); conditions: S. cerevisiae rad18 mutant growth inhibition, stronger effect = higher value
In short: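 Steps: expose repair-mutant yeast to compound; measure growth; express as inhibition relative to vehicle control.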

[15] = at 5.0 µM (retest, dose inferred, filed as 0.5)
[16] = at 50.0 µM (retest, dose inferred, filed as 5.0)

Measured: growth inhibition

CCCCCCCCCCCCCCCCCN
-6.55% (inactive) and 92% (active): [5]; at 50.0 µM
inactive: [1]; at 1.2 µM -23% | [1]; at 3.7 µM -25% | [1]; at 11.0 µM -5% | [2]; at 1.2 µM -14% | [2]; at 3.7 µM 11% | [3]; at 1.2 µM -29% | [3]; at 3.7 µM -24% | [4]; at 1.2 µM -27% | [4]; at 3.7 µM -17% | [4]; [15] 26% | [5]; at 1.2 µM -37% | [5]; at 3.7 µM -28% | [5]; [15] 51% | [6]; at 1.2 µM -31% | [6]; at 3.7 µM -24% | [6]; at 11.0 µM 14% | [7]; [15] 7% | [7]; [16] 50% | [8]; at 1.2 µM -22% | [8]; at 3.7 µM 11% | [9]; [15] 16% | [9]; at 50.0 µM 6.8% and 37% | [10]; at 1.2 µM -10% | [10]; at 3.7 µM -4% | [10]; [15] 54% | [11]; at 1.2 µM -15% | [11]; at 3.7 µM -12% | [11]; at 11.0 µM 49% | [12]; at 1.2 µM -31% | [12]; at 3.7 µM 0% | [13]; [15] 41% | [14]; at 1.2 µM -38% | [14]; at 3.7 µM -18% | [14]; at 11.0 µM 61% | [14]; at 33.0 µM 15%
47.4% (inactive) and 92.5% (active): [7]; at 50.0 µM
active: [1]; at 33.0 µM 90% | [1]; at 100.0 µM 94% | [2]; at 11.0 µM 82% | [2]; at 33.0 µM 97% | [2]; at 100.0 µM 96% | [3]; at 11.0 µM 86% | [3]; at 33.0 µM 97% | [3]; at 100.0 µM 96% | [4]; at 11.0 µM 85% | [4]; at 33.0 µM 97% | [4]; [16] 96% | [4]; at 100.0 µM 94% | [5]; at 11.0 µM 91% | [5]; at 33.0 µM 98% | [5]; [16] 97% | [5]; at 100.0 µM 93% | [6]; at 33.0 µM 95% | [6]; at 100.0 µM 94% | [8]; at 11.0 µM 94% | [8]; at 33.0 µM 98% | [8]; at 100.0 µM 95% | [9]; [16] 90% | [10]; at 11.0 µM 90% | [10]; at 33.0 µM 98% | [10]; [16] 97% | [10]; at 100.0 µM 95% | [11]; at 33.0 µM 90% | [11]; at 100.0 µM 96% | [12]; at 11.0 µM 90% | [12]; at 33.0 µM 97% | [12]; at 100.0 µM 94% | [13]; [16] 96% | [14]; at 100.0 µM 93%
3.15% (inactive) and 90.2% (active): [4]; at 50.0 µM
32.8% (inactive) and 90.2% (active): [10]; at 50.0 µM
23.5% (inactive) and 89.9% (active): [13]; at 50.0 µM
